# Measured values as given in PubChem BioAssay (NCATS).
# Inconclusive results are not listed. A call without a number means that no potency is given here. Calls of active or inactive are those of the source. Unless noted, calls follow the shape of the dose curve; as a rule, active = well fitted curve in the direction sought with a large enough effect; inconclusive = small, poorly fitted or top-dose-only effect, or another doubt; inactive = no such curve, though single readings can be large; an effect the other way counts as inactive or inconclusive.
# Columns and labels:
# [1] = High-throughput drug toxicity screening in the BPDCN cell line Gen2.2 (AID 1224824; call rule not given here;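 also: cells exposed to compounds for 48 h before reading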); details: Gen2.2 BPDCN cells; at 45.8 µM (top of the series)
# In short: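 Gen2.2, 500 cells/well, phenol red-free RPMI/10% FBS/Pen-Strep; 48 h cpd, 37 °C/5% CO2; CTG lum, 15 min RT. Norm: DMSO = 100%, bortezomib 9.2 uM final = 0%.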
# [2] = High-throughput drug toxicity screening in the BPDCN cell line Cal-1 (AID 1224825; call rule not given here); details: Cal-1 BPDCN cell viability, qHTS; at 45.8 µM (top of the series)
# In short: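 Percent activity derived from CellTiter-Glo luminescence, scaling DMSO to 100% and 9.2 uM final bortezomib to 0%. BPDCN Cal-1 cells (500/well, RPMI plus 10% FBS) incubated with compounds 48 hours at 37C before reading.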
# [3] = qHTS assay for measurement of the activity of small molecule inhibitors on Zika virus induced Caspase-3 activity in human iPSC derived neural progenitor cells (hNPCs) (AID 1224857); details: hNPCs ZIKV-induced caspase-3/7, Caspase-Glo luminescence, 6 h; series mostly up to 45.7 µM; also: nearly all actives have a fitted effect of over 65% in size
# In short: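 Human iPSC-derived neural progenitor cells pretreated 1 hr with compounds, then infected with Zika virus (2 FFU/cell) for 6 hours at 37 C. Caspase-3/7 measured by Caspase-Glo luminescence; % inhibition calculated from induction scaled to uninfected (0%) and infected (100%) wells.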
# [4] = qHTS assay for measurement of the activity of small molecule inhibitors on Zika virus induced Caspase-3 activity in human astrocytoma cells (AID 1224859); details: SNB-19 ZIKV-induced caspase-3/7, luminescence, 6 h; series mostly up to 45.7 µM
# In short: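 SNB-19 astrocytoma cells, 250/well, pretreated 1 h with compounds, then Zika virus at 2 FFU/cell for 6 h at 37 C; Caspase-Glo 3/7 luminescence after 30 min; percent inhibition normalised to uninfected and infected controls.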
# [5] = qHTS Screen of the MIPE 4.0 Collection Against Ewings Sarcoma (RDES) (AID 1259252); details: RD-ES Ewing sarcoma viability, CellTiter-Glo, 48 h; series mostly up to 45.8 µM; also: nearly all actives have a fitted effect of over 35% in size; also: potency is read from the fitted curve at half-maximal effect
# In short: (§1)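 After a 4 h attachment period in RPMI/5% FBS, cells were pin-dosed with test compounds; DMSO served as negative and 9.2 uM bortezomib (final) as positive control. Luminescent CellTiter-Glo signal at 48 h defined viability.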
# [6] = qHTS Screen of the MIPE 4.0 Collection Against Ewings Sarcoma (TC71) (AID 1259253); details: TC71 Ewing sarcoma viability, CellTiter-Glo, 48 h; series mostly up to 45.8 µM; also: nearly all actives have a fitted effect of over 40% in size; also: potency is read from the fitted curve at half-maximal effect
# In short: as §1
# [7] = qHTS Screen of the MIPE 4.0 Collection Against Ewings Sarcoma (EW8) (AID 1259255); details: EW8 Ewing sarcoma viability, CellTiter-Glo, 48 h; series mostly up to 45.8 µM; also: nearly all actives have a fitted effect of over 35% in size; also: potency is read from the fitted curve at half-maximal effect
# In short: as §1
# [8] = qHTS Screen of the MIPE 4.0 Collection Against Ewings Sarcoma (TC32) (AID 1259256); details: TC32 Ewing sarcoma viability, CellTiter-Glo, 48 h; series mostly up to 45.8 µM; also: nearly all actives have a fitted effect of over 45% in size; also: potency is read from the fitted curve at half-maximal effect
# In short: as §1
# [9] = qHTS assay to identify small molecule inhibitors of chordoma cells - UCH-1 (AID 1259355); details: UCH-1 chordoma viability, CellTiter-Glo, 48 h, combination; series mostly up to 46.1 µM; also: nearly all actives have a fitted effect of over 55% in size
# In short: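 800 cells/well, overnight attach; compounds pinned at 15 concs, then auranofin/camptothecin/doxorubicin/rubitecan/topotecan combo added; 48hr 37 C, 5% CO2; CellTiter-Glo, 30min RT, luminescence.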
# [10] = qHTS assay to identify small molecule inhibitors of chordoma cells - UCH-2 (AID 1259356); details: UCH-2 chordoma viability, CellTiter-Glo ATP luminescence, 48 h; series mostly up to 46.1 µM
SMILES,"cell viability, % of control (lower = more cytotoxic) [1] [%]",viability (% of control) [2] [%],Potency [3],Potency [4],Potency [5],Potency [6],Potency [7],Potency [8],Potency [9],Potency [10]
O=[N+]([O-])c1ncc[nH]1,102,122,inactive,inactive,inactive,inactive,,,,
C[C@]12Cc3cn[nH]c3C[C@@H]1CC[C@@H]1[C@H]2CC[C@@]2(C)[C@H]1CC[C@]2(C)O,133,111,inactive,inactive,2.96 µM (active),,2.96 µM (active),3.32 µM (active),,
COC1=CC(C)=C[C@@H](C)[C@@H](O)[C@@H](C)CC(C)=CC=C[C@H](OC)[C@H]([C@@H](C)[C@@H](O)[C@H](C)[C@@]2(O)C[C@@H](O)[C@H](C)[C@@H](C(C)C)O2)OC1=O,67.2,18.4,inactive,inactive,0.0059 µM (active),,0.0053 µM (active),0.0033 µM (active),,
C[C@H]([C@H](O)CCC(C)(C)O)[C@H]1CC[C@@]2(O)C3=CC(=O)[C@@H]4C[C@@H](O)[C@@H](O)C[C@]4(C)[C@@H]3CC[C@]12C,127,110,inactive,inactive,inactive,inactive,inactive,inactive,,
C=C[C@@H]1CN2CCC1C[C@H]2[C@H](O)c1ccnc2ccccc12 (stereo partly specified),14.7,47.1,inactive,inactive,23.5 µM (active),20.9 µM (active),,18.7 µM (active),,
COc1ccc(C(=O)c2c(C)n(CCN3CCOCC3)c3cc(I)ccc23)cc1,4.27,5.23,inactive,inactive,,,,,,
Cc1nc(-c2ccc(-c3ccc(C(=O)N4CCc5cc6c(cc54)C4(CCN(C)CC4)CO6)cc3)c(C)c2)no1,163,126,inactive,inactive,inactive,inactive,,inactive,,
C[C@]12CC[C@H]3[C@@H](CCC4=CC(=O)CC[C@@]43C)[C@H]1CC[C@H]2OC(=O)CCC1CCCC1,94,104,inactive,inactive,inactive,inactive,inactive,inactive,,
COC(=O)[C@@H](N)CCCN=C(N)N[N+](=O)[O-],113,132,inactive,inactive,inactive,,inactive,inactive,,
CN[C@@H]1Cc2cccc3[nH]c(=O)n(c23)C1,231,119,inactive,inactive,inactive,inactive,inactive,inactive,,
C[C@@H]1[C@H](O)[C@@H](C)C=CC=CCCC=CC=CC=CC=C[C@H](O[C@H]2O[C@@H](C)[C@H](O)[C@@H](N)[C@@H]2O)CC2O[C@](O)(C[C@@H](O)[C@H](O)CC[C@@H](O)C[C@@H](O)C[C@@H](O)CC(=O)O[C@H]1C)C[C@H](O)[C@H]2C(=O)O,152,124,inactive,inactive,inactive,,inactive,inactive,,
COc1ccc2c(c1)[C@]13CCCCC1C(C2)N(C)CC3 (stereo partly specified),61.8,93.4,inactive,inactive,inactive,inactive,,inactive,,
O=c1[nH]c2ccccc2n1C1CCN(Cc2ccc(-c3[nH]c4cc5ncnc5cc4nc3-c3ccccc3)cc2)CC1,4.84,3.61,inactive,inactive,23.5 µM (active),,18.7 µM (active),20.9 µM (active),,
COc1ccc2c(c[n+](C)c3c4cc5c(cc4ccc23)OCO5)c1OC,7.65,3.4,inactive,inactive,4.69 µM (active),9.35 µM (active),7.43 µM (active),8.33 µM (active),,
C=C[C@@H]1CN2CCC1C[C@@H]2[C@@H](O)c1ccnc2ccccc12 (stereo partly specified),220,93.3,inactive,inactive,16.6 µM (active),,,,,
COC1=C[C@@H]2[C@@H]3Cc4ccc(OC)c(O)c4[C@]2(CCN3C)CC1=O,69.4,12.3,inactive,inactive,4.69 µM (active),3.32 µM (active),,2.96 µM (active),,
CCN1CCN(C(=O)Cc2ccc(Nc3ncc(F)c(Nc4ccc(C(=O)Nc5ccccc5Cl)cc4)n3)cc2)CC1,2.73,2.31,inactive,inactive,8.33 µM (active),5.9 µM (active),2.96 µM (active),4.18 µM (active),,
C=CCON=C(C[C@H]1O[C@@H]2O[C@]3(C)CC[C@@H]4[C@H](C)CC[C@@H]([C@H]1C)[C@@]24OO3)[C@H]1O[C@@H]2O[C@]3(C)CC[C@H]4[C@H](C)CC[C@@H]([C@@H]1C)[C@@]24OO3,19.7,23.2,inactive,inactive,0.469 µM (active),0.418 µM (active),,,,
COc1ccc(CC2NCCc3cc(OC)c(OC)cc32)cc1OC (stereo unspecified),150,102,inactive,inactive,23.5 µM (active),,inactive,inactive,,
Cc1ccccc1-n1c(Cn2ncc3c(N)ncnc32)nc2cccc(C)c2c1=O,28.1,17.1,inactive,inactive,10.5 µM (active),16.6 µM (active),,11.8 µM (active),,
CC1=NN=C(c2ccc(N)cc2)c2cc3c(cc2C1)OCO3,244,12.1,inactive,inactive,inactive,inactive,,inactive,,
CCCN1CCO[C@@H]2c3cc(O)ccc3OC[C@@H]21,209,16.6,inactive,inactive,inactive,inactive,,,,

SMILES,"cell viability, % of control (lower = more cytotoxic) [1] [%]",viability (% of control) [2] [%],Potency [3],Potency [4],Potency [5],Potency [6],Potency [7],Potency [8],Potency [9],Potency [10]
CC(=O)Nc1ccc(OC[C@](C)(O)C(=O)Nc2ccc([N+](=O)[O-])c(C(F)(F)F)c2)cc1,138,106,inactive,inactive,inactive,,inactive,inactive,,
Cc1c(N)nc([C@H](CC(N)=O)NC[C@@H](N)C(N)=O)nc1C(=O)N[C@H](C(=O)N[C@@H](C)[C@H](O)[C@@H](C)C(=O)N[C@@H](C(=O)NCCc1nc(-c2nc(C(=O)NCCC[S+](C)C)cs2)cs1)[C@@H](C)O)C(O[C@H]1O[C@H](CO)[C@H](O)[C@@H](O)[C@@H]1O[C@H]1O[C@H](CO)[C@@H](O)[C@H](OC(N)=O)[C@H]1O)c1cnc[nH]1 (stereo partly specified),132,16,inactive,inactive,1.05 µM (active),,0.264 µM (active),0.418 µM (active),,
CC(C)N(CCNC(=O)CN1CCCC1=O)C(C)C,108,111,inactive,inactive,inactive,,inactive,inactive,,
COC[C@H]1OC(=O)c2coc3c2[C@@]1(C)C1=C(C3=O)[C@@H]2CC[C@H](O)[C@@]2(C)C[C@@H]1OC(C)=O,5.55,9.36,inactive,inactive,5.9 µM (active),13.2 µM (active),6.62 µM (active),2.09 µM (active),,
C[C@H]1CCCC=CC2C[C@H](O)C[C@@H]2[C@H](O)C=CC(=O)O1 (stereo partly specified),4.51,4,inactive,inactive,inactive,inactive,,inactive,,
CCN(CC)C(=O)c1ccc(C2=CC3(CCNCC3)Oc3cccc(O)c32)cc1,122,79,inactive,inactive,inactive,inactive,inactive,,,
CC(C)(O)C=CC(=O)[C@](C)(O)[C@H]1[C@H](O)C[C@]2(C)[C@@H]3CC=C4[C@@H](C=C(O)C(=O)C4(C)C)[C@]3(C)C(=O)C[C@@]12C,4.04,2.59,inactive,inactive,0.59 µM (active),0.209 µM (active),,0.0418 µM (active),,
CC[C@@H]1[C@@H](C)O[C@@](O)([C@@H](C)[C@H](O)[C@H](C)[C@H]2OC(=O)C=CC=C[C@@H](C)[C@@H]([C@@H](C)[C@@H](O)[C@H](C)[C@@]3(O)C[C@H](O[C@H]4C[C@H](O)[C@H](O)[C@H](C)O4)[C@H](CC)[C@@H](C)O3)OC(=O)C=CC=C[C@@H]2C)C[C@H]1O[C@H]1C[C@H](O)[C@H](O)[C@H](C)O1,11.5,3.46,inactive,inactive,0.662 µM (active),,0.59 µM (active),0.662 µM (active),,
CN(C)NC(=O)CCC(=O)O,121,96.3,inactive,inactive,26.4 µM (active),,,,,
C=C1C[C@H]2[C@H]3CCC(=O)[C@@]3(C)CC[C@@H]2[C@@]2(C)C=CC(=O)C=C12,12.4,32.6,inactive,inactive,,,,,,
Cc1ccccc1-n1c(Cn2cnc3c(N)ncnc32)nc2cccc(C)c2c1=O,68.3,9.3,inactive,inactive,1.18 µM (active),,5.26 µM (active),0.833 µM (active),,
COc1cc2cc(c1Cl)N(C)C(=O)C[C@H](OC(=O)C(C)C)[C@]1(C)O[C@H]1[C@H](C)[C@@H]1C[C@@](O)(NC(=O)O1)[C@H](OC)C=CC=C(C)C2,10.1,4.31,inactive,inactive,inactive,,,inactive,,
COc1cccc2c1[C@]13CCN(CC4CC4)[C@H](C2)[C@]1(OC)CCC(=O)C3,99.3,111,inactive,inactive,inactive,inactive,inactive,inactive,,
COc1ccc2c(c1)CN(C)CC2c1ccc(Cl)c(Cl)c1 (stereo unspecified),41,12.2,inactive,inactive,,,,,,
C[C@]12CCC(=O)C(O)=C1CC[C@@H]1[C@H]3CCC(=O)[C@@]3(C)CC[C@@H]12,,,,,,,,,inactive,inactive
CC1(N2CCC(n3c([C@@H]4CCCNC4)nc4ccccc43)CC2)CCCCCCC1,17.2,,,,,,,,,
CN(C)[C@@H]1C(=O)C(C(N)=O)=C(O)[C@@]2(O)C(=O)C3=C(O)c4c(O)cccc4[C@@](C)(O)[C@H]3[C@H](O)[C@@H]12,,,,,,,,,inactive,inactive
NC1=NC(=O)N2CC12 (stereo unspecified),,,,,,,,,inactive,inactive
Nc1ccc(Cl)cc1,,,inactive,inactive,,,,,,
C/C=C(/C)C(=O)O[C@H]1C(C)=C2[C@H]([C@@H]1OC(=O)CCCCCCC)[C@@](C)(OC(C)=O)C[C@H](OC(=O)CCC)[C@@]1(O)[C@H]2OC(=O)[C@@]1(C)O,,,inactive,inactive,,,,,,
O=C(Nc1ccccc1-c1ccc(Cl)cc1)c1cccnc1Cl,,,inactive,,,,,,,
NCCc1c[nH]c2ccccc12,,,inactive,inactive,,,,,,
